# Measurements published in PubChem BioAssay AID2401 (Southern Research Specialized Biocontainment Screening …, 2010).
# Screen size: about 2,200 compounds; about 530 (24%) were called active. A selection follows. Results with a measured potency or affinity are listed apart. A number with no mark means an inactive call.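 Rule for the calls: active = inhibition above a set limit at one or more concentrations of the dose series; inactive = inhibition under that limit at every dose.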
# Test: nmpC-GFP reporter counter-screen in S. Typhimurium, dose response, counter-screen for PhoP regulon inhibitor project, Salmonella Typhimurium, GFP fluorescence (AID 2401);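 note: S. typhimurium with Mg-insensitive nmpC-GFP reporter grown at 10 µM Mg2+; drop in reporter fluorescence reflects general culture growth inhibition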
# Conditions: 4 h; series mostly up to 150 µM; inhibition: at the top concentration
row,Structure (SMILES),inhibition [%]
1,CCC(=O)NC1=C(NC(C)c2ccccc2)C(=O)c2ccccc2C1=O (stereo not given),-23.7
2,O=S(=O)(c1ccc(NC(=S)Nc2ccc3c(c2)OCO3)cc1)N1CCOCC1,-22.1
3,Nc1ccc(N(c2ccccc2)c2ccc(N)cc2)cc1,12.5
4,CSc1nsc(SCC(=O)Nc2ccc(C(C)=O)cc2)n1,-12.8
5,O=C(Cc1cccs1)N(c1ccccc1)C1C=CS(=O)(=O)C1 (stereo not given),-20.5
6,O=C(OCC(=O)c1ccc(S(=O)(=O)N2CCCC2)cc1)C1=COCCO1,22.7
7,NNC(=S)Nc1ccc(Cl)cc1,10.3
8,COc1ccc2cc(C#N)c(NC(C)C)nc2c1,-8.85
9,NC(=S)c1cc2ccc(O)cc2oc1=O,30.4
10,Cc1ccc(NC(=S)NCCc2ccccc2)c(C)c1,-16.9
11,CNC(=O)CSc1nnc(-c2cccnc2)n1CCc1ccccc1,0.94
12,COc1nc(N(c2ccccc2)c2ccccc2)nc(-n2ccnc2)n1,-6.59
13,COc1cc(CNc2ccc(CNc3ncn[nH]3)cc2)ccc1OCc1ccccc1,-34.7
14,CCc1cccc(NC(=O)CCCSc2nc3ccccc3[nH]2)c1,14.9
15,O=C1c2ccccc2C(=O)N1Cc1nc(-c2ccccn2)no1,-21.6
16,CC(C)Nc1cc(C(F)(F)F)nc(-c2ccccn2)n1,-23.6
17,S=c1nc(-c2ccccc2)oc2c1CCCC2,23
18,c1ccc(-c2ncnc3nc4n(c23)CCC4)cc1,-18.3
19,O=C(Nc1cccc2ccccc12)OC1C=CS(=O)(=O)C1 (stereo not given),12.5
20,Cc1cccc(-n2c(SCC(N)=O)nc3c(c2=O)C2(CCCC2)Cc2ccccc2-3)c1,0.99
21,COc1ccc(Nc2nc(-c3cccc([N+](=O)[O-])c3)nc3ccccc23)cc1,-12.1
22,C=CCSc1nnc(-c2ccc(Cl)cc2Cl)o1,-25.1
23,c1ccc(-c2nnc(SCCC3OCCCO3)o2)cc1,-18.6

row,Structure (SMILES),inhibition [%]
1,COc1ccc(S(=O)(=O)n2nc(OC(=O)c3ccccc3Br)cc2N)cc1,10.2
2,COc1ccc(N(C(=O)CCl)C(C(=O)NCCc2ccccc2)c2cccs2)cc1 (stereo not given),-12
3,CCC(=O)c1ccc(OCC(O)CNCc2ccc(F)cc2)cc1 (stereo not given),11.7
4,COc1cccc(OCC(O)CN2CCN(c3ccccn3)CC2)c1 (stereo not given),-25.8
5,Cc1cc(Nc2ccccc2)nc2cc(O)ccc12,6.85
6,COc1ccc(C2=C(Nc3ccc(C)cc3)c3ccccc3C2=O)cc1,9.64
7,COc1ccc(NC2=Nc3cccc4cccc2c34)cc1,-15.2
8,Cc1cc(=O)oc2cc(OCC(O)CN3CCc4ccccc4C3)ccc12 (stereo not given),32.7
9,C=CCN(C(=O)c1cccc(S(=O)(=O)N2CCN(C)CC2)c1)c1nc(-c2ccccc2)cs1,-26.1
10,O=C(O)CCc1nnc2n(Cc3ccc(F)cc3)c(=O)c3ccccc3n12,-24.6
11,Cc1nc(-c2ccccn2)sc1C(=O)Nc1ccc(F)cc1F,-20.9
12,CN(C(=O)/C=C/c1ccccc1)C1CCS(=O)(=O)C1 (stereo not given),-30.1
13,COc1ccccc1N1CCN(c2ccc(-c3ccccc3)nn2)CC1,-12.4
14,COc1cc(CNCc2ccccn2)ccc1OCC(=O)NC(C)(C)C,-7.95
15,Cc1ccc(NS(=O)(=O)c2ccccc2)c2c1CC(C)(C)O2,-20.3
16,Cc1cc(C)nc(N(C#N)C(C)C(=O)N(C)C)n1 (stereo not given),-20.3
17,Cc1cc2cc(CCNC(=O)c3cccs3)c(=O)[nH]c2cc1C,1.29
18,Cc1ccc(C(=O)Nc2ccccc2C(N)=O)o1,4.25
19,COc1cccc(Cn2cnc3c(NS(=O)(=O)c4cccc(Cl)c4Cl)c(C)c(C)cc32)c1,19.3
20,Cc1[nH]c2ccccc2c1C(=O)CN1CCSCC1,-12.8
21,CC(C)(C)c1ccc(NC(=O)COC(=O)c2ccc([N+](=O)[O-])s2)cc1,34
22,Cc1cc(=O)oc(C)c1C(=O)NCc1cccnc1,-5.26
23,Cc1nn(CCOc2ccccc2)c(=O)n1-c1ccc(F)cc1,-24.6

row,Structure (SMILES),inhibition [%]
1,Cc1cccc(NC(=O)Cn2c(/C=C/c3ccccc3)nc3ccccc32)c1,-18
2,Cc1cccc(OCC(=O)NNc2c3ccccc3nc3ccccc23)c1,-23.7
3,O=C(NCc1ccco1)c1c2c(nc3ccccc13)CCC2,-4.54
4,Cc1ccc(C(=O)NNc2c3ccccc3nc3ccccc23)cc1,-21.8
5,Cc1ccc(CSCc2nc3ccccc3[nH]2)cc1,19.2
6,Cc1ccccc1NC(=O)c1sc2nc3c(c(-c4ccco4)c2c1N)CCC3,-7.73
7,Cn1c(-c2ccc3c(c2)OCO3)cnc1NCc1cccc(Cl)c1,1.41
8,CC(=O)c1c(C)n([O-])c2ccccc2[n+]1=O,26.2
9,COC(=O)c1sccc1NC(=O)C1C2C=CC(O2)C1C(=O)O (stereo not given),24.6
10,COC(=O)c1ccc2nc(C(F)(F)F)[nH]c2c1,3.54
11,N#CCCN(C(=O)CN1C(=O)NC2(CCCC2)C1=O)c1ccccc1F,-3.96
12,O=C1C(Nc2ccccc2)=C/C(=N/S(=O)(=O)c2cccs2)c2ccccc21,21.1
13,COc1cc(C=O)ccc1OCCCOc1ccccc1[N+](=O)[O-],4.63
14,Cc1snc(S(=O)(=O)/C(C#N)=N\Nc2ccccc2)c1C#N,-6.54
15,C(=Nc1ccc(Nc2ccccc2)cc1)c1ccc2ccccc2c1,-4.57
16,Cc1ccsc1C=Nc1ccc(O)cc1,-36.1
17,Cc1nnc(NC(=O)CSc2ncnc3scc(-c4ccccc4)c23)s1,-33.5
18,Cc1onc(-c2c(F)cccc2Cl)c1C(=O)Nc1cccc(Cn2cccn2)c1,-0.75
19,CCOc1ccc(NC(=O)CCC(=O)n2nc(C)cc2C)cc1,-4.16
20,COc1nccnc1NS(=O)(=O)c1ccc(NC(=S)NC(=O)c2cccnc2)cc1,-42.9
21,COc1cc(OC)c(C(=O)Nc2ccc(S(=O)(=O)Nc3ncccn3)cc2)cc1OC,-24.9
22,Cc1ccc(-c2nc3ccccc3s2)cc1S(=O)(=O)N1CCCC1,-16.7
23,CCOC(=O)Cc1ccc2sc(-c3ccccc3)nc2c1,-22

row,Structure (SMILES),inhibition [%]
1,COc1ccc(C2=NOC(C(=O)Nc3ccc(C)cc3)C2)cc1OC (stereo not given),2.64
2,COc1cccc(C2CC(c3ccccc3OC)n3nc(N)nc3N2)c1 (stereo not given),-20.8
3,CCCc1cc(C(=O)NNC(=S)NC(C)c2ccccc2)cs1 (stereo not given),-35.7
4,Cc1ccc(-n2sc3ccccc3c2=O)cc1S(=O)(=O)N1CCCCC1,8.77
5,CCNC(=O)COC(=O)CCC(=O)c1cccs1,-7.69
6,FC(F)(F)c1cc(C(F)(F)F)c2ccc(Oc3ccccc3)nc2n1,9.05
7,Fc1ccccc1COc1ccc(Br)cc1CNCc1ccncc1,1.55
8,O=C(Cc1ccccc1)NCc1ccc(F)cc1,-30.9
9,O=C(Nc1ccc(S(=O)(=O)Nc2nccs2)cc1)c1cc(-c2ccccc2)nc2ccccc12,4.41
10,COc1ccc(C(C)=O)c2c(O)cccc12,4.56
11,CC1(C)CC(=O)C2=C(C1)OC1=C(C(=O)CC(C)(C)C1)C2c1ccc(O)cc1O,9.69
12,c1ccc(-n2cnc3cc(NCc4ccccn4)ccc32)cc1,-4.69
13,CCOC(=O)C1(S(=O)(=O)c2ccccc2)CCN(Cc2ccc(Cl)cc2)CC1,5.17
14,O=C(Nc1ccc2c(c1)oc1ccccc12)N1CCOCC1,-7.09
15,CCOc1ccccc1OCC(=O)Nc1ccc(S(=O)(=O)Nc2nc(C)cc(C)n2)cc1,-11.6
16,Cc1ccc(SC(c2ccc(C)cc2)C(Cn2cncn2)C(=O)c2ccccc2)cc1 (stereo not given),-15.4
17,CN(C)c1nc(N)nc(Cn2ccnc2)n1,-5.04
18,N/C(=N\OC(=O)c1cccs1)C1(c2ccc(Cl)cc2Cl)CC1,-14.9
19,C=CCc1ccccc1OCC(O)CN1CCN(CCN2C(=O)c3cccc4cccc(c34)C2=O)CC1 (stereo not given),1.41
20,COc1cc(C2Nc3cccc4cccc(c34)N2)cc(OC)c1O,23.9
21,COc1cccc(C2CC(=O)Nc3cc(OC)c(OC)c(OC)c32)c1OC (stereo not given),-6.54
22,C=C(C)Cn1c(CCn2c3ccccc3c3ccccc32)n[nH]c1=S,4.79
23,CN(C(=O)c1cccc(C#N)c1)c1nnc(-c2cnccn2)s1,1.99

row,Structure (SMILES),inhibition [%]
1,Cn1c(CC(=O)Nc2ccc(Cl)c(Cl)c2)nnc1SCC(=O)Nc1nccs1,-37.2
2,Cc1cc2ncn(CC(O)COc3cccc(C(=O)O)c3)c2cc1C (stereo not given),-28.7
3,N#Cc1c(N)nc(SCC(=O)NC2CCCCC2)c(C#N)c1-c1ccc(Cl)cc1,-24.1
4,Fc1cccc(NCc2cn3ccccc3n2)c1,23.2
5,O=S(=O)(c1ccc(N2CCCC2c2nc3ccccc3s2)nc1)N1CCOCC1 (stereo not given),-14.8
6,Nc1nnc(Sc2ccc(Cl)cc2[N+](=O)[O-])s1,-0.98
7,C#CCn1cc(/C=N/Nc2nc3ccccc3[nH]2)c2ccccc21,31.1
8,CCN(CC)c1ccc(/C=N/NC(=S)NCc2ccccc2)c(O)c1,9.66
9,CN(c1cccc(Cl)c1)S(=O)(=O)c1cccc(C(=O)Nc2nc3ccccc3[nH]2)c1,16.2
10,C(=C\c1ccccc1)/C=N/Nc1nc2ccccc2[nH]1,19.1
11,COc1ccc(/C=C/c2nc3ccccc3n2Cc2ccccc2OC)cc1,-5.49
12,COc1ccccc1NC(=O)Cn1nnc(-c2ccccc2NC(=O)c2cccs2)n1,-10.7
13,COC(=O)CSc1nnc(-c2ccco2)n1Cc1ccco1,-13.6
14,Cc1cccc(-n2nc3c(c2NC(=O)c2ccco2)CSC3)c1C,-29.7
15,O=C(C[n+]1cc(-c2ccccc2)n2c1CCCCC2)c1ccc(Cl)cc1,-22.6
16,CCN(CC)CC(=O)Nc1nc(-c2ccc(Cl)cc2)cs1,-3.92
17,C/C(=N/Nc1nc(-c2ccc(Cl)cc2)cs1)c1cccs1,-20.6
18,COc1ccc(OC)c(NC(=S)NCCCN2CCOCC2)c1,-26.6
19,CN(CCNS(=O)(=O)c1ccc2c(c1)oc(=O)n2C)Cc1ccccc1,14.6
20,Cc1cc(C)c(C#N)c(SCC(O)CS(=O)(=O)Cc2ccccc2)n1 (stereo not given),-4.96
21,O=C(CSC1CCCCC1)Nc1ccccc1Br,-14.2
22,Cc1ccc(C(=O)Oc2ccc(C(=O)COC(=O)c3cnccn3)cc2)cc1,-20.6
23,O=C(NC1CCCCC1)C(c1ccncc1)N(Cc1ccccc1)C(=O)c1ccc(-c2ccccc2)[nH]1 (stereo not given),8.67
